In PubChem BioAssay:
Where “and” joins values, the source holds several entries; their conditions need not be identical. Equal entries are not always repeated. For some of these results: Measured potencies and affinities stand elsewhere. Where a structure was tested more than once in an assay, its records may differ in their call. Calls of active or inactive are those of the source. Unless noted, no rule for the calls is given here.

What was measured:
[1] = antimalarial activity against Dd2 strain (AID 2302;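 active = growth inhibition above 50% at the single 2 µM test dose, taken to imply half-maximal potency below 2 µM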;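 also: 0% = DMSO untreated growth and 100% = chloroquine plus artemisinin killed control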); settings: P. falciparum Dd2 in RBCs, LDH growth readout, 72 h; at 2 µM; stronger effect = higher value
[2] = HepG2 cytotoxicity, primary screen, cytotoxicity control for P. falciparum antimalarial project, cell-based, ATP luminescence (AID 2303;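 active = inhibition above 50%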;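 also: 0% = DMSO wells and 100% = digitonin-killed cells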); settings: HepG2 viability, 24-48 h, at 10 µM, stronger effect = higher value
[3] = target: L-lactate dehydrogenase (Plasmodium falciparum (isolate CDC / Honduras)) (UniProt Q27743); assay: PfLDH activity inhibition – cell lysate, 3D7 strain, counter-screen for P. falciparum growth inhibition project (AID 2304);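 also: 0% = vehicle and 100% = reference inhibitor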; settings: P. falciparum 3D7 crude extract, LDH APAD/NBT absorbance; at 2 µM; stronger effect = higher value
[4] = inhibition of 3D7 malaria parasite growth – strain 3D7 (AID 2306);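 also: 0% = DMSO wells and 100% = chloroquine plus artemisinin control wells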; settings: P. falciparum 3D7 erythrocytic growth, LDH absorbance, 72 h; at 2 µM; stronger effect = higher value
[5] = target: Calcium-dependent protein kinase 1 (Plasmodium falciparum (isolate 3D7)) (UniProt P62344); assay: PfCDPK1 kinase inhibitors, biochemical, TCAMS library (AID 1159585; cut-off not given, nearly all actives have IC50 up to about 0.98 µM;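 also: inhibitors leave more ATP so luminescence rises with inhibition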); settings: recombinant PfCDPK1, Kinase-Glo ATP depletion luminescence
[6] = target: Plasmodium falciparum protein kinase 6 (PK6, PF3D7_1337100) (UniProt Q8IDW1); assay: PfPK6 kinase inhibitors, biochemical, TCAMS library (AID 1159586); settings: recombinant PfPK6, Kinase-Glo ATP depletion luminescence
[7] = target: Protein kinase 7 (PK7), Plasmodium falciparum 3D7 (PF3D7_0213400) (UniProt Q7YTF7); assay: inhibition of Plasmodium PK7 catalytic activity – biochemical, TCAMS antimalarial set, Kinase-Glo luminescence (AID 1159587); settings: recombinant PfPK7, Kinase-Glo ATP depletion luminescence
[8] = target: Calcium-dependent protein kinase 4 (Plasmodium falciparum (isolate 3D7)) (UniProt Q8IBS5); assay: PfCDPK4 kinase inhibitors, biochemical, TCAMS library (AID 1159588; cut-off not given, nearly all actives have IC50 up to about 0.91 µM); settings: recombinant PfCDPK4, Kinase-Glo ATP depletion luminescence
Chain of Calcium-dependent protein kinase 4 (Plasmodium falciparum (isolate 3D7)) (Q8IBS5 whole entry, looked up): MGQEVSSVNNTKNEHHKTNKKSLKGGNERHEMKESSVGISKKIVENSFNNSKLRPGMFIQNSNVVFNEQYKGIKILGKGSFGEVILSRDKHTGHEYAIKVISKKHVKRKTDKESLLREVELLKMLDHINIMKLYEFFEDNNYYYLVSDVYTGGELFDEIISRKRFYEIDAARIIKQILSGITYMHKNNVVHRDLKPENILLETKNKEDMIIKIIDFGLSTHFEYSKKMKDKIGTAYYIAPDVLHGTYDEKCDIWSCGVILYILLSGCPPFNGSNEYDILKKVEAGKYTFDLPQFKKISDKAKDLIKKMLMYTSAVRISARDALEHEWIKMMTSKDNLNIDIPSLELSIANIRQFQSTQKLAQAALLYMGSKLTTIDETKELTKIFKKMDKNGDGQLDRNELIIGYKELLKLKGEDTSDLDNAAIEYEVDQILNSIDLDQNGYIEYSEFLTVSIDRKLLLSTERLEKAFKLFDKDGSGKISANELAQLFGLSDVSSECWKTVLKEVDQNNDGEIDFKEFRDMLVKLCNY

Chain of L-lactate dehydrogenase (Plasmodium falciparum (isolate CDC / Honduras)) (Q27743 whole entry, looked up): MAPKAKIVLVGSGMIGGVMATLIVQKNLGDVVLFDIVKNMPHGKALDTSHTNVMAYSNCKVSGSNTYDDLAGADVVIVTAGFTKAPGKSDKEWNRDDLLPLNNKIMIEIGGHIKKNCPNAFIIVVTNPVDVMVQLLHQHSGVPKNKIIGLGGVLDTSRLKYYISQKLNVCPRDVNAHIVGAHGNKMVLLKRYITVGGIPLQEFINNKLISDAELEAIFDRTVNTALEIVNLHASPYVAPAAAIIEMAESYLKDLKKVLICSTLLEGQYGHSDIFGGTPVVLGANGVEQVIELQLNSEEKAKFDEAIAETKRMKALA
Chain of Plasmodium falciparum protein kinase 6 (PK6, PF3D7_1337100) (Q8IDW1 1-305): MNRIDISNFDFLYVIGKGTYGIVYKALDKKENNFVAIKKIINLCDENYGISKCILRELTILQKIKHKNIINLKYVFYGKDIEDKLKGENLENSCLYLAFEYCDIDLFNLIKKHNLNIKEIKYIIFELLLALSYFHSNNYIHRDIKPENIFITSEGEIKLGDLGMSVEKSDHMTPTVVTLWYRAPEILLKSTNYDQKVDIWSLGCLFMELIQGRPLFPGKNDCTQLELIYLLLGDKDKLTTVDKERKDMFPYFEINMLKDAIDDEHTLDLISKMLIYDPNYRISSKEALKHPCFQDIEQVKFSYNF
Chain of Protein kinase 7 (PK7), Plasmodium falciparum 3D7 (PF3D7_0213400) (Q7YTF7 1-343): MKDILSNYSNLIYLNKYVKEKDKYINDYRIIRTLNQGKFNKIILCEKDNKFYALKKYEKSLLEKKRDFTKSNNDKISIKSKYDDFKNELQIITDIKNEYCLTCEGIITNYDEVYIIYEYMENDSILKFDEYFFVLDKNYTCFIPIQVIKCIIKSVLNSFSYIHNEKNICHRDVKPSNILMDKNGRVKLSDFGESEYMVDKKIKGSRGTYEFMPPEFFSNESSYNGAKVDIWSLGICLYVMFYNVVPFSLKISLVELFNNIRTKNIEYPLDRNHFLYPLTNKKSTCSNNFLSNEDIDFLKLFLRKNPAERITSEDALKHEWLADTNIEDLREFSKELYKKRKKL
Chain of Calcium-dependent protein kinase 1 (Plasmodium falciparum (isolate 3D7)) (P62344 whole entry, looked up): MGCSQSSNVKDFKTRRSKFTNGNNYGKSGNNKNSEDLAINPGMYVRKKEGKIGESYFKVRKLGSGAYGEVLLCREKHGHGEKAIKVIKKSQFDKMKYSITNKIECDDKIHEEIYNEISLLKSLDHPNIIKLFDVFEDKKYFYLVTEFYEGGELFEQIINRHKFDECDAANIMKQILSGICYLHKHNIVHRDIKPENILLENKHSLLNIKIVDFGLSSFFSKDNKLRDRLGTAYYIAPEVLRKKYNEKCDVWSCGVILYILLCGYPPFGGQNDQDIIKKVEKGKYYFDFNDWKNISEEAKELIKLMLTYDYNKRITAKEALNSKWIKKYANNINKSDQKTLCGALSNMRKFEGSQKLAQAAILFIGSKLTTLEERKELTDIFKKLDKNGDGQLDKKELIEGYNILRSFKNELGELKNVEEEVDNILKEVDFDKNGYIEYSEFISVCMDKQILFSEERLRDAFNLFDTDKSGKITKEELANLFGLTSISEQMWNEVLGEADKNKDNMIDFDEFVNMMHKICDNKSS

SMILES | growth inhibition [1] | inhibition [2] | inhibition [3] | growth inhibition [4] | outcome [5] | outcome [6] | outcome [7] | outcome [8]
CN(c1cc(NC(=O)c2ccc(F)cc2)ccn1)C1CCN(Cc2cccc(F)c2)CC1 | 97% (active) | 13% (inactive) | 5% (inactive) | 100% (active) | inactive | inactive | inactive | inactive
Cc1ccc(CC(C)NCC(O)c2cccc(Br)c2)cc1 (stereo not given) | 97% (active) | 7% (inactive) | 3% (inactive) | 99% (active) | inactive | inactive | inactive | inactive
O=S(=O)(NC1CCC(CN2CCC(c3c[nH]c4ccccc34)CC2)CC1)c1ccc(Cl)c(Cl)c1 (stereo not given) | 32% (inactive) | 36% (inactive) | 0% (inactive) | 97% (active) | inactive | inactive | inactive | inactive
COC(=O)c1ccc(CC(C)NCC(O)c2cccc(C(F)(F)F)c2)cc1F (stereo not given) | 47% (inactive) | 1% (inactive) | 7% (inactive) | 82% (active) | inactive | inactive | inactive | inactive
CCCCCc1cc(O)c2c(c1)OC(C)(C)CC2C1=CCN(Cc2ccccc2)CC1 (stereo not given) | 79% (active) | 15% (inactive) | -5% (inactive) | 99% (active) | inactive | inactive | inactive | inactive
Cc1[nH]c2ccc(O)cc2c1C1CCN(CC2CCC(NC(=O)/C=C/c3c(Cl)cccc3Cl)CC2)CC1 (stereo not given) | 93% (active) | 25% (inactive) | -3% (inactive) | 103% (active) | inactive | inactive | inactive | inactive
CC[C@H]1CN2CCc3cc(OC)c(OC)cc3[C@@H]2C[C@@H]1C[C@H]1NCCc2c1cc(OC)c(OC)c2Br | 97% (active) | 45% (inactive) | -1% (inactive) | 99% (active) | inactive | inactive | inactive | inactive
CN1CCC(COC(=O)C(O)(c2ccccc2)c2ccccc2)C1 (stereo not given) | 4% (inactive) | 0% (inactive) | -4% (inactive) | 98% (active) | inactive | inactive | inactive | inactive
CC(C)CNCc1cccc(-c2cccc(CN(C(=O)Nc3ccccc3)C3CCN(Cc4ccccc4)CC3)c2)c1 | 89% (active) | 31% (inactive) | 3% (inactive) | 102% (active) | inactive | inactive | inactive | inactive
c1ccc(C(OCCC2CCN(Cc3cccc4cccnc34)CC2)c2ccccc2)cc1 | 99% (active) | 9% (inactive) | 0% (inactive) | 99% (active) | inactive | inactive | inactive | inactive
Cc1[nH]c2ccccc2c1C1=CCN(CCN2CCCc3c(Br)cccc3C2=O)CC1 | 90% (active) | 10% (inactive) | -1% (inactive) | 95% (active) | inactive | inactive | inactive | inactive
O=[N+]([O-])c1ccc(Oc2c(Cl)cc(S(=O)(=O)N3CCC(CN4CCC(c5c[nH]c6ccccc56)CC4)CC3)cc2Cl)c(Cl)c1 | 83% (active) | 43% (inactive) | -1% (inactive) | 100% (active) | inactive | inactive | inactive | inactive
Cc1cc(O)cc2c(C3CCN(CC4CCC(NC(=O)/C=C/c5ccccc5Cl)CC4)CC3)c[nH]c12 (stereo not given) | 84% (active) | 21% (inactive) | 1% (inactive) | 99% (active) | inactive | inactive | inactive | inactive
COC(=O)c1ccc(CC(C)NCC(O)c2cccc(Oc3cccc(C(F)(F)F)c3)c2)cc1 (stereo not given) | 73% (active) | 19% (inactive) | 2% (inactive) | 91% (active) | inactive | inactive | inactive | inactive
CC(=O)N(Cc1cccc(-c2ccc(CNCCc3ccccc3)cc2)c1)C1CCN(Cc2ccccc2)CC1 | 50% (active) | 32% (inactive) | -5% (inactive) | 99% (active) | inactive | inactive | inactive | inactive
Cc1cc(C(=O)NC2CCN(CC3(c4ccc(Cl)cc4)CCC3)CC2)on1 | 95% (active) | 5% (inactive) | -3% (inactive) | 98% (active) | inactive | inactive | inactive | inactive
COC(=O)c1ccc(CC(C)NCC(O)c2cccc(Br)c2)cc1 (stereo not given) | 88% (active) | -6% (inactive) | -2% (inactive) | 99% (active) | inactive | inactive | inactive | inactive
CC(C)N(C)C(=O)n1cnc(S(=O)(=O)C2C[C@@H]3CC[C@H]2C3)n1 (stereo not given in full) | 96% (active) | 26% (inactive) | 6% (inactive) | 97% (active) | inactive | inactive | inactive | inactive

SMILES | growth inhibition [1] | inhibition [2] | inhibition [3] | growth inhibition [4] | outcome [5] | outcome [6] | outcome [7] | outcome [8]
O=C(NC1CCC(N2CCC3(CC2)C(=O)NCN3c2ccccc2)CC1)c1cc2ccccc2[nH]1 (stereo not given) | 40% (inactive) | -2% (inactive) | 1% (inactive) | 98% (active) | inactive | inactive | inactive | inactive
COc1ccc(C[C@H](C)NC[C@H](O)c2cccc(Cl)c2)cc1F | 75% (active) | 6% (inactive) | -2% (inactive) | 89% (active) | inactive | inactive | inactive | inactive
Cc1[nH]c2ccccc2c1C1=CCN(CCCCC2(C)C(=O)Nc3ccccc32)CC1 (stereo not given) | 89% (active) | 8% (inactive) | -4% (inactive) | 94% (active) | inactive | inactive | inactive | inactive
O=C(C=Cc1ccccc1C(F)(F)F)NC1CCC(CN2CCC(c3c[nH]c4ccccc34)CC2)CC1 (stereo not given) | 47% (inactive) and 90% (active) | 47% (inactive) and 73% (active) | -1% (inactive) and 1% (inactive) | 102% (active) | inactive | inactive | inactive | inactive
O=C(C=Cc1cccc(Cl)c1Cl)NC1CCC(CN2CCC(c3c[nH]c4ccccc34)CC2)CC1 (stereo not given) | 78% (active) and 5% (inactive) | 40% (inactive) and 33% (inactive) | 6% (inactive) and -5% (inactive) | 102% (active) and 83% (active) | inactive | inactive | inactive | inactive
O=C(NC1CCC(CN2CCC(c3c[nH]c4ccccc34)CC2)CC1)c1cc2ccccc2s1 (stereo not given) | 43% (inactive) and 68% (active) | 44% (inactive) | 4% (inactive) and 5% (inactive) | 98% (active) and 101% (active) | inactive | inactive | inactive | inactive
c1ccc(C(OCCC2CCN(Cc3cccnc3)CC2)c2ccccc2)cc1 | 98% (active) | 12% (inactive) | 5% (inactive) | 99% (active) | inactive | inactive | inactive | inactive
CC[C@H]1CN2CC[C@@H]1C[C@H]2[C@H](O)c1ccnc2ccc(OC)cc12 | 61% (active) | -8% (inactive) | -4% (inactive) | 100% (active) | inactive | inactive | inactive | inactive
CC[C@H]1CN2CC[C@@H]1C[C@H]2[C@H](O)c1cc(N2CCOCC2)nc2ccc(OC)cc12 | 99% (active) | 10% (inactive) | 3% (inactive) | 99% (active) | inactive | inactive | inactive | inactive
COc1ccc(CCNCc2ccc3nc(N)c(C)cc3c2)cc1 | 15% (inactive) | -1% (inactive) | 3% (inactive) | 100% (active) | inactive | inactive | inactive | inactive
O=C(/C=C/c1ccc(Cl)c(Cl)c1)N1CCC(CN2CCC(c3cn(CC(=O)N4CCCCC4)c4ccccc34)CC2)CC1 | 65% (active) | 52% (active) | -2% (inactive) | 100% (active) | inactive | inactive | inactive | inactive
CN1CC=C(c2c[nH]c3ccc(Sc4ccccc4)cc23)CC1 | 99% (active) | 36% (inactive) | -2% (inactive) | 98% (active) | inactive | inactive | inactive | inactive
CC(Cc1ccc(C(C)(C)C)cc1)NCC(O)c1ccccc1 (stereo not given) | 89% (active) | 5% (inactive) | 3% (inactive) | 94% (active) | inactive | inactive | inactive | inactive
CN(C)CCc1c[nH]c2ccc(C(=O)Nc3ccc(-c4ccncc4)cc3)cc12 | 46% (inactive) | 23% (inactive) | -7% (inactive) | 99% (active) | inactive | inactive | inactive | inactive
O=C(Nc1ccc(Oc2ccccc2)cc1)N1CCC(CN2CCC(c3c[nH]c4ccccc34)CC2)CC1 | 59% (active) | 53% (active) | -1% (inactive) | 100% (active) | inactive | inactive | inactive | inactive
CN1CC[C@H](N(Cc2ccccc2F)c2ccc(C#N)c(Cl)c2)C1 | 68% (active) | 18% (inactive) | -6% (inactive) | 88% (active) | inactive | inactive | inactive | inactive
Cc1c(C)c2c(c(C)c1O)CC[C@](C)(C(=O)N1CCC(CN3CCC(c4c[nH]c5ccccc45)CC3)CC1)O2 | 98% (active) | 29% (inactive) | 2% (inactive) | 101% (active) | inactive | inactive | inactive | inactive
